# PubChem BioAssay AID588855 (National Center for Advancing Translational Sciences (NCATS), 2011)
# The whole screen tested about 410,000 compounds, of which about 5,000 (1.2%) were called active. Roughly 13% stayed inconclusive and do not appear here. The call rests on the fitted dose curve; in most records, active means well fitted inhibition curve with a large enough effect; inconclusive means small, poorly fitted or top-dose-only effect; inactive means no such curve, though single readings can be large or run the other way. The entries come from a sample that favours actives as a whole. Where a call stands in place of a potency, no number is given.
# Experiment: qHTS for Inhibitors of TGF-b; further: nearly all actives have a fitted effect of over 65% in size
# Settings: HepG2 CAGA-GFP TGF-b/SMAD3 reporter, GFP fluorescence, 18 h, TGF-beta stimulated, 500 pg/mL final; series mostly up to 46.1 µM
# Source text: TGF-b is a main component in the TGF-b signaling pathway which plays diverse roles in cellular and development pathways. TGF-b is the mediated by the transcription factors Smads. Although the Smad-dependent pathway is the primary canonical TGF-b signaling node, TGF-b1 can also activate alternative signaling pathways, including those involving MAPK (ERK, JNK and p38). This interaction may mediate or enhance Smad-dependent responses, or can exert Smad-independent effects. The complexity of this signaling cascade allows the TGF-b superfamily to perform unique, overlapping or redundant functions. We believe that targeting the TGF-beta pathway at the Smad-transcription factor level may eliminate the consequences of disrupting the entire pathway and offer specificity without affecting other signaling pathways. Smad3 is the primary transducer of TGF-b's signals and Smad3 regulates many functions attributed to TGF-b signaling. We hypothesize that Smad3 inhibitors will selectively eliminate Smad3-specific TGF-beta signals without undesired off-target effects. We aim to identify Smad3-small molecule antagonists using a quantitative high throughput screening (qHTS) approach.
# A high-throughput assay was developed to screen the NIH Molecular Libraries Small Molecule Repository (MLSMR). This is a cell based assay, where TGF-b is tagged with GFP. A counterscreen is run that looks at cytotoxicity (please see summary AID).
# MH087449NIH Chemical Genomics Center [NCGC]
# NIH Molecular Libraries Probe Centers Network [MLPCN]
# Assay Submitter (PI): Sushil Rane, National Institute of […]
# Suspensions of trypsinized HEPG2 CAGA-GFP cells were dispensed into white, tissue culture-treated, solid 1536-well plates at 5uL/well (1000 cells/well final concentration) in DMEM medium supplemented with 1% FBS. Plates were incubated at 37 degrees C for 2 hours, after which 23 nL of compounds or DMSO were delivered to each well using a pin tool. One uL of recombinant TGF-beta in DMEM (1% FBS) was then dispensed (500 pg/mL final concentration), and plates were incubated at 37 degrees C for 18 hours. The plates were measured on an Acumen eX3 Explorer plate reader for GFP fluorescence (ex488/em500-530). GFP values were calculated by determining the mean GFP fluorescence of individual cells, and compiling these values for each well to determine a total well GFP signal. The %Activity was determined from the corrected fluorescence values. A titration of the known TGF-B inhibitor SB431542 was included to monitor plate performance, while unstimulated HEPG2 (-TGF-B) control wells were used to normalize %Activity of identified inhibitors; unstimulated wells corresponded to 100%Activity (full inhibition), while stimulated cell controls (+DMSO) were used to normalize 0%Activity (no inhibition).
# Concentration-response curves were fitted to the signals arising from the resulting fluorescence. The concentration-effect curves were then classified based on curve quality (r2), response magnitude and degree of measured activity, and compounds were subsequently categorized based on their curve class.
# Potency means the concentration at half of the fitted maximal effect.
row,SMILES,Potency
1,O=C(O)c1cc[c]([Sb](=[O])([OH])[OH])cc1[N+](=O)[O-],inactive
2,C[C@H]1CN([C@@H](C)CO)C(=O)CCCn2nncc2CO[C@H]1CN(C)C(=O)Oc1ccccc1,inactive
3,C[C@H]1CN([C@@H](C)CO)C(=O)CCCn2nncc2CO[C@H]1CN(C)C(=O)Oc1cccc2ccccc12,inactive
4,CCC(C)(O)C(=O)OC1C(=O)OC2CC3C(C)=CC(=O)C(O)C3(C)C3C4(O)OCC23C1C(C)C4O (centres undefined),0.355 µM (active)
5,O=c1[nH]c(CN2CC=C(c3ccccc3)CC2)nc2scc(-c3cccs3)c12,inactive
6,O=C(COC(=O)Cc1ccccc1)Nc1ccc(F)cc1,inactive
7,CC(=O)c1ccc(OC(NC(=O)Cc2ccccc2)C(Cl)(Cl)Cl)cc1 (centres undefined),inactive
8,Cc1nc2ccccc2c(=O)n1-c1ccc(Cl)cc1Cl,inactive
9,COc1ccc(C2C=C(C)Oc3c2c(=O)oc2ccccc32)cc1OC (centres undefined),inactive
10,CCOC(=O)CNC(=O)N1Cc2cc(N3CCCCC3)ccc2-n2nncc2C1,inactive
11,Cn1c(O)c(C=NCCCC(=O)O)c(=O)n(C)c1=O,inactive
12,CN(C)C(=O)Oc1ccc(NC(=O)N2CCOCC2)cc1,inactive
13,O=C(O)/C=C/c1ccc2c(c1)OCO2,inactive
14,CC[C@H]1CN2CCc3cc(OC)c(OC)cc3[C@@H]2C[C@@H]1C[C@H]1NCCc2cc(OC)c(OC)cc21,0.0891 µM (active)
15,CCCCC(=O)N/N=C/c1c(O)n(CC)c(=S)n(CC)c1=O,22.4 µM (active)
16,O=C1C2CCN(CC2)C1(CO)CO,inactive
17,CN(C)/C=C(\C=[N+](C)C)c1[nH]ncc1[N+](=O)[O-],inactive
18,CC(=O)NCC1=C(c2ccc3ccccc3c2)C[C@@H]2CC[C@H]1N2Cc1ccco1,inactive
19,CN1CCN(/N=C/c2c[nH]c3ccccc23)CC1,inactive
20,O=c1c2ccccc2nc(CBr)n1-c1ccc(Cl)cc1,inactive
21,CC12CCC(O)CC1CCC1C2CCC2(C)C(C(=O)CC(O)C(F)(F)F)CCC12 (centres undefined),inactive

row,SMILES,Potency
1,Cc1ccc(Oc2cnn(-c3ccccc3)c(=O)c2Br)cc1,inactive
2,COc1ccc2cc1Oc1ccc(cc1)C[C@H]1c3cc(c(OC)cc3CCN1C)Oc1c(O)c(OC)cc3c1[C@H](C2)N(C)CC3,7.94 µM (active)
3,CN(C(=O)c1cccc(NC(=O)Cc2cccc([N+](=O)[O-])c2)c1)C1CCCCC1,20 µM (active)
4,O=C1CC(=O)N(Cc2ccccc2)C(=O)N1CCCCCCN1C(=O)CC(=O)N(Cc2ccccc2)C1=O,inactive
5,CC(C)(C)c1ccc(CN2C(=O)CN=C(c3ccccc3)c3ccccc32)cc1,11.2 µM (active)
6,CCCCCCCCCCCCn1ccc(=N)cc1,10 µM (active)
7,O=c1c2ccccc2nc(/C=C/c2ccc(F)cc2)n1-c1ccccc1O,10 µM (active)
8,Cc1cccc(Cn2cccc(C(=O)Nc3ccc4c(c3)OCCO4)c2=O)c1,10 µM (active)
9,O=C(NCC1=C(c2ccc3ccccc3c2)C[C@@H]2CC[C@H]1N2Cc1ccco1)c1cccs1,inactive
10,Cc1ncoc1C(=O)NCC1=C(c2cccc3ccccc23)C[C@@H]2CC[C@H]1N2Cc1ccco1,inactive
11,CC1=C(C(=O)Nc2ccccc2)S(=O)(=O)CCO1,inactive
12,Cn1cc(/C=C/c2nc3ccccc3c(=O)n2-c2ccccc2)c2ccccc21,inactive
13,CC1(C)Cc2c(C#N)c(N3CCNCC3)nc(-c3ccco3)c2CS1,inactive
14,CNC(=S)N/N=C1\C2CN3CCN(C2)CC1(c1ccccc1)C3,inactive
15,CCOC(=O)c1cccc(C2=C(CNC(=O)c3ccncc3)[C@H]3CC[C@@H](C2)N3Cc2ccccc2)c1,inactive
16,c1cc2c(c(NC3=NCCCS3)c1)CCCC2,inactive
17,O=Cc1cn(Cc2ccc(F)cc2Cl)c2ccccc12,8.91 µM (active)
18,ClCCN(CCCl)c1ccc(C=Nc2ccc(/C=C/c3ccnc4ccccc34)cc2)cc1,inactive
19,CC(=O)OC1C2(CC3N4C(=O)C5(CO)SSC4(CC31O)C(=O)N5C)OC(C)C(C)(C)C2=O (centres undefined),0.794 µM (active)
20,COc1ccc2c(c1)[C@]13CCCCC1C(C2)N(C)CC3 (some centres undefined),inactive
21,COc1c(O)ccc2c1-c1c3c(cc4c1C(C2)N(C)CC4)OCO3 (centres undefined),inactive

row,SMILES,Potency
1,CCOC(=O)C(O)(c1ccc(N=Cc2ccccc2O)c(C)c1)C(F)(F)F (centres undefined),inactive
2,CC(C)CN1Cc2cc(N3CCCCC3)ccc2-n2nncc2C1,inactive
3,Cc1cccc(-n2c(O)c(C=NC34CN5CN(CN(C5)C3)C4)c(=O)[nH]c2=O)c1,inactive
4,COc1ccc2c(c1)NP(=S)(c1ccccc1)N2 (centres undefined),inactive
5,COC(=O)C1=C(c2cc3ccccc3s2)C[C@@H]2CC[C@H]1N2C(=O)NCCO,inactive
6,CSCCC(c1nnnn1C(C)(C)C)N1CCC(n2c(=O)[nH]c3ccccc32)CC1 (centres undefined),inactive
7,CCOc1cccc(=NC2CCCCC2)c2c(C)[nH]c(C)c12,10 µM (active)
8,CCC1(CC(C)c2ccccc2)C(=O)NC(=O)NC1=O (centres undefined),inactive
9,O=C(Oc1ccc2c(c1)CCC2)N1CCOCC1,inactive
10,COc1cc(C2c3cc4c(cc3C(O)C3COC(=O)C23)OCO4)cc(OC)c1OC (centres undefined),inactive
11,CCN(CC)C(=O)c1ccc(NC(=O)c2sccc2-c2ccccc2)cc1,inactive
12,CCOP(=S)(OCC)SCOC(=O)NCC(=O)OC,inactive
13,CCOc1ccc(CNC(=O)c2cccc(Nc3nc4ccccc4n4nnnc34)c2)cc1OC,inactive
14,N#Cc1c(Cl)c(Cl)c(Cl)c(C#N)c1Cl,0.251 µM (active)
15,COc1ccc(NC(=O)N2Cc3ccccc3-n3nncc3C2)cc1,inactive
16,CC(=O)C1(O)CCC2C3CCC4=C(Cl)C(=O)CCC4(C)C3CCC21C (centres undefined),inactive
17,O=c1c2ccccc2[nH]c(=S)n1-c1cccc(Cl)c1,inactive
18,O=P1(Oc2ccccc2)CC(O)C(O)C(COCc2ccccc2)O1 (centres undefined),inactive
19,CN(C)CCN(CC1CCCN(Cc2ccccc2F)C1)C(=O)Cc1ccc(F)c(F)c1 (centres undefined),inactive
20,COC(=O)C1=C(c2ccc(OCc3ccccc3)cc2)C[C@@H]2CC[C@H]1N2C(=O)NCc1cccc(F)c1,inactive
21,C[C@]12CC[C@H](O)C[C@H]1CC[C@@H]1C2CC[C@]2(C)[C@@H](C3=CC(=O)OC3)[C@@H](O)C[C@]12O (some centres undefined),11.2 µM (active)

row,SMILES,Potency
1,COc1cc(C(c2c(O)c3ccccc3oc2=O)c2c(C)n(C)n(-c3ccccc3)c2=O)ccc1O (centres undefined),inactive
2,CCn1cc(CN2CCCC(C(=O)c3cccc(C(F)(F)F)c3)C2)cn1 (centres undefined),inactive
3,CN(C)CC1Oc2ccccc2OC1(O)c1ccccc1 (centres undefined),2.82 µM (active)
4,c1ccc(N2Cc3ccccc3-n3nncc3C2)nc1,inactive
5,O=C(Cc1ccccc1)N1CCN(C2CCCCCC2)CC1,inactive
6,C[C@]12CCC3C(CC[C@H]4C[C@@H](O)CC[C@]34C)C1CC[C@@H]2O (some centres undefined),inactive
7,O=C(N/N=C/c1c(O)n(Cc2ccccc2)c(=O)[nH]c1=O)c1ccccc1,inactive
8,CN(C)P(=S)(Nc1ccccc1)C(Cl)(Cl)Cl (centres undefined),inactive
9,COc1ccc2c(c1O)-c1cccc3c1[C@@H](C2)N(C)CC3,inactive
10,OC(Cn1c2ccccc2c2ccccc21)C[n+]1ccccc1 (centres undefined),inactive
11,Cc1ccccc1NC(=O)COC(=O)c1cc(C)n(C2CC2)c1C,inactive
12,CC(=O)Nc1ccc(CC#N)cc1,inactive
13,Cc1ccc(OC(=O)N(C)C[C@@H]2OCc3cnnn3CCCC(=O)N([C@H](C)CO)C[C@@H]2C)cc1,inactive
14,COc1ccccc1OC(=O)c1ccc(C)c(S(=O)(=O)N2CCOCC2)c1,inactive
15,CO[C@H]1[C@@H](O)[C@@H](C)O[C@H](O[C@H]2[C@H](Oc3cccc4c(O)c5c(=O)oc6ccc(C)c7c(=O)oc(c34)c5c67)O[C@H](C)[C@H](O)[C@@H]2O)[C@@H]1O,inactive
16,CNC(=O)N(C)c1nnc(C(C)(C)C)s1,inactive
17,Cc1nnc(NC(=O)c2cccn(Cc3cccc(F)c3)c2=O)s1,inactive
18,CC1CCCCN1Cc1cccnc1 (centres undefined),inactive
19,Cc1nc2ccccn2c1P(=S)(N1CCCCC1)N1CCCCC1,inactive
20,COc1ccc(C2NCc3ccc4c(c3-n3cccc32)OCO4)cc1OC (centres undefined),inactive
21,COC1C(O)C(C)OC(OC2CCC3(C=O)C(CCC4C3CCC3(C)C(C5=CC(=O)OC5)CCC43O)C2)C1O (centres undefined),0.355 µM (active)
